Assay results from publication PMC11102866, “Nucleosome-bound NR5A2 structure reveals pioneer factor mechanism by DNA minor groove anchor competition”.
Where a chain is given by its changes, count along the chain named. Names and notes keep the numbering of the source.

B1: 3 (nucleosome)
DNA 1: ATCCTTCAAGGCCACGGTGCCGAGGCCGCTCAATTGGTCGTAGACAGCTCTAGCACCGCTTAAACGCACGTACGCGCTGTCCCCCGCGTTTTAACCGCCAAGGGGATTACTCCCTAGTCTCCAGGCACGTGTCAGATATATACATCCTGTGAT
DNA 2: ATCACAGGATGTATATATCTGACACGTGCCTGGAGACTAGGGAGTAATCCCCTTGGCGGTTAAAACGCGGGGGACAGCGCGTACGTGCGTTTAAGCGGTGCTAGAGCTGTCTACGACCAATTGAGCGGCCTCGGCACCGTGGCCTTGAAGGAT
modifications: reconstituted with mouse histones H2A, H2B, H3.3 and H4
B2: 20 (nucleosome)
DNA 1: ATCCTGGAGAATCCCGGTGCCGTCAAGGCCAAATTGGTCGTAGACAGCTCTAGCACCGCTTAAACGCACGTACGCGCTGTCCCCCGCGTTTTAACCGCCAAGGGGATTACTCCCTAGTCTCCAGGCACGTGTCAGATATATACATCCTGTGAT
DNA 2: ATCACAGGATGTATATATCTGACACGTGCCTGGAGACTAGGGAGTAATCCCCTTGGCGGTTAAAACGCGGGGGACAGCGCGTACGTGCGTTTAAGCGGTGCTAGAGCTGTCTACGACCAATTTGGCCTTGACGGCACCGGGATTCTCCAGGAT
modifications: reconstituted with mouse histones H2A, H2B, H3.3 and H4
B3: 30 (nucleosome)
DNA 1: ATCCTGGAGAATCCCGGTGCCGAGGCCGCTCATCAAGGCCAAGACAGCTCTAGCACCGCTTAAACGCACGTACGCGCTGTCCCCCGCGTTTTAACCGCCAAGGGGATTACTCCCTAGTCTCCAGGCACGTGTCAGATATATACATCCTGTGAT
DNA 2: ATCACAGGATGTATATATCTGACACGTGCCTGGAGACTAGGGAGTAATCCCCTTGGCGGTTAAAACGCGGGGGACAGCGCGTACGTGCGTTTAAGCGGTGCTAGAGCTGTCTTGGCCTTGATGAGCGGCCTCGGCACCGGGATTCTCCAGGAT
modifications: reconstituted with mouse histones H2A, H2B, H3.3 and H4
B4: 28 (nucleosome)
DNA 1: ATCCTGGAGAATCCCGGTGCCGAGGCCGCTTCAAGGCCAGTAGACAGCTCTAGCACCGCTTAAACGCACGTACGCGCTGTCCCCCGCGTTTTAACCGCCAAGGGGATTACTCCCTAGTCTCCAGGCACGTGTCAGATATATACATCCTGTGAT
DNA 2: ATCACAGGATGTATATATCTGACACGTGCCTGGAGACTAGGGAGTAATCCCCTTGGCGGTTAAAACGCGGGGGACAGCGCGTACGTGCGTTTAAGCGGTGCTAGAGCTGTCTACTGGCCTTGAAGCGGCCTCGGCACCGGGATTCTCCAGGAT
modifications: reconstituted with mouse histones H2A, H2B, H3.3 and H4
B5: 24 (nucleosome)
DNA 1: ATCCTGGAGAATCCCGGTGCCGAGGCTCAAGGCCAGGTCGTAGACAGCTCTAGCACCGCTTAAACGCACGTACGCGCTGTCCCCCGCGTTTTAACCGCCAAGGGGATTACTCCCTAGTCTCCAGGCACGTGTCAGATATATACATCCTGTGAT
DNA 2: ATCACAGGATGTATATATCTGACACGTGCCTGGAGACTAGGGAGTAATCCCCTTGGCGGTTAAAACGCGGGGGACAGCGCGTACGTGCGTTTAAGCGGTGCTAGAGCTGTCTACGACCTGGCCTTGAGCCTCGGCACCGGGATTCTCCAGGAT
modifications: reconstituted with mouse histones H2A, H2B, H3.3 and H4
B6: 25 (nucleosome)
DNA 1: B5 DNA 1 with T27C, C28T, A29C, G31A, C33G, A35C, G36A
DNA 2: B5 DNA 2 with C118T, T119G, G121C, C123T, T125G, G126A, A127G
modifications: reconstituted with mouse histones H2A, H2B, H3.3 and H4
B7: 29 (nucleosome)
DNA 1: B3 DNA 1 with A32T, T33C, C34A, A36G, G38C, C40A, A41T
DNA 2: B4 DNA 2 with C114T, T115G, G117C, C119T, T121G, G122A, A123G
modifications: reconstituted with mouse histones H2A, H2B, H3.3 and H4
B8: 18 (nucleosome)
DNA 1: ATCCTGGAGAATCCCGGTGCTCAAGGCCATCAATTGGTCGTAGACAGCTCTAGCACCGCTTAAACGCACGTACGCGCTGTCCCCCGCGTTTTAACCGCCAAGGGGATTACTCCCTAGTCTCCAGGCACGTGTCAGATATATACATCCTGTGAT
DNA 2: ATCACAGGATGTATATATCTGACACGTGCCTGGAGACTAGGGAGTAATCCCCTTGGCGGTTAAAACGCGGGGGACAGCGCGTACGTGCGTTTAAGCGGTGCTAGAGCTGTCTACGACCAATTGATGGCCTTGAGCACCGGGATTCTCCAGGAT
modifications: reconstituted with mouse histones H2A, H2B, H3.3 and H4
B9: 19 (nucleosome)
DNA 1: B2 DNA 1 with G22T, T23C, C24A, A26G, G28C, C30A, A31C
DNA 2: B8 DNA 2 with A124T, T125G, G127C, C129T, T131G, G132A, A133G
modifications: reconstituted with mouse histones H2A, H2B, H3.3 and H4
B10: 23 (nucleosome)
DNA 1: B5 DNA 1 with C26T, T27C, C28A, A30G, G32C, C34A, A35T
DNA 2: B5 DNA 2 with T119A, G120T, C122G, T124C, G126T, A127G, G128A
modifications: reconstituted with mouse histones H2A, H2B, H3.3 and H4
B11: 21 (nucleosome)
DNA 1: B2 DNA 1 with T23A, C24T, A25C, G27A, C29G, A31C
DNA 2: B2 DNA 2 with T123G, G125C, C127T, T129G, G130A, A131T
modifications: reconstituted with mouse histones H2A, H2B, H3.3 and H4
B12: 22 (nucleosome)
DNA 1: B5 DNA 1 with G25T, T27A, C28A, A29G, A30G, G31C, G32C, C33A, C34T, A35T
DNA 2: B8 DNA 2 with T122G, A124C, T125C, G126T, G127T, C128G, C129A, T130C, G132C, A133G
modifications: reconstituted with mouse histones H2A, H2B, H3.3 and H4
B13: 26 (nucleosome)
DNA 1: ATCCTGGAGAATCCCGGTGCCGAGGCCGTCAAGGCCATCGTAGACAGCTCTAGCACCGCTTAAACGCACGTACGCGCTGTCCCCCGCGTTTTAACCGCCAAGGGGATTACTCCCTAGTCTCCAGGCACGTGTCAGATATATACATCCTGTGAT
DNA 2: ATCACAGGATGTATATATCTGACACGTGCCTGGAGACTAGGGAGTAATCCCCTTGGCGGTTAAAACGCGGGGGACAGCGCGTACGTGCGTTTAAGCGGTGCTAGAGCTGTCTACGATGGCCTTGACGGCCTCGGCACCGGGATTCTCCAGGAT
modifications: reconstituted with mouse histones H2A, H2B, H3.3 and H4
B14: 27 (nucleosome)
DNA 1: B4 DNA 1 with T31C, C32A, A34G, G36C, C38A, A39C
DNA 2: B4 DNA 2 with T115G, G116T, C118G, T120C, G122T, A123G
modifications: reconstituted with mouse histones H2A, H2B, H3.3 and H4
B15: 31 (nucleosome)
DNA 1: B3 DNA 1 with T33A, C34T, A35C, G37A, C39G, A41C
DNA 2: B3 DNA 2 with T113G, G115C, C117T, T119G, G120A, A121T
modifications: reconstituted with mouse histones H2A, H2B, H3.3 and H4

Molecular target: NR5A2 wild type;histone octamer (Homo sapiens;, UniProt O00482;C0HKE1;Q6ZWY9;P84244;P62806 1-541;2-130;2-126;2-136;2-103, |)
Experiment: SeEN-seq (EMSA of nucleosome library followed by sequencing); 0.8 uM human NR5A2; 20 mM Tris-HCl pH 7.5, 120 mM NaCl, 1 mM MgCl2, 10 uM ZnCl2, 1 mM DTT, 100 ug/ml BSA, room temperature, 30 min; 0.1 uM nucleosome library; high values mean tight binding

Binder | binding signal
B1 | 6.62 log2 enrichment (bound/unbound, relative to Widom 601)
B2 | 1.09 log2 enrichment (bound/unbound, relative to Widom 601)
B3 | 0.787 log2 enrichment (bound/unbound, relative to Widom 601)
B4 | 0.697 log2 enrichment (bound/unbound, relative to Widom 601)
B5 | 0.706 log2 enrichment (bound/unbound, relative to Widom 601)
B6 | 0.708 log2 enrichment (bound/unbound, relative to Widom 601)
B7 | 0.778 log2 enrichment (bound/unbound, relative to Widom 601)
B8 | 1.7 log2 enrichment (bound/unbound, relative to Widom 601)
B9 | 1.35 log2 enrichment (bound/unbound, relative to Widom 601)
B10 | 1.81 log2 enrichment (bound/unbound, relative to Widom 601)
B11 | 1.08 log2 enrichment (bound/unbound, relative to Widom 601)
B12 | 1.02 log2 enrichment (bound/unbound, relative to Widom 601)
B13 | 0.635 log2 enrichment (bound/unbound, relative to Widom 601)
B14 | 0.842 log2 enrichment (bound/unbound, relative to Widom 601)
B15 | 0.845 log2 enrichment (bound/unbound, relative to Widom 601)

Molecular target: mouse Nr5a2 wild type;histone octamer (Mus musculus;, UniProt P45448;C0HKE1;Q6ZWY9;P84244;P62806 1-560;2-130;2-126;2-136;2-103, |)
Experiment: SeEN-seq (EMSA of nucleosome library followed by sequencing); 1.2 uM mouse Nr5a2; 20 mM Tris-HCl pH 7.5, 120 mM NaCl, 1 mM MgCl2, 10 uM ZnCl2, 1 mM DTT, 100 ug/ml BSA, room temperature, 30 min; 0.1 uM nucleosome library; high values mean tight binding

Binder | binding signal
B1 | 5.04 log2 enrichment (bound/unbound, relative to Widom 601)
B2 | 1.09 log2 enrichment (bound/unbound, relative to Widom 601)
B3 | 0.718 log2 enrichment (bound/unbound, relative to Widom 601)
B4 | 0.72 log2 enrichment (bound/unbound, relative to Widom 601)
B5 | 0.642 log2 enrichment (bound/unbound, relative to Widom 601)
B6 | 0.587 log2 enrichment (bound/unbound, relative to Widom 601)
B7 | 0.664 log2 enrichment (bound/unbound, relative to Widom 601)
B8 | 2.1 log2 enrichment (bound/unbound, relative to Widom 601)
B9 | 1.28 log2 enrichment (bound/unbound, relative to Widom 601)
B10 | 2.16 log2 enrichment (bound/unbound, relative to Widom 601)
B11 | 1.08 log2 enrichment (bound/unbound, relative to Widom 601)
B12 | 0.698 log2 enrichment (bound/unbound, relative to Widom 601)
B13 | 0.66 log2 enrichment (bound/unbound, relative to Widom 601)
B14 | 0.575 log2 enrichment (bound/unbound, relative to Widom 601)
B15 | 0.725 log2 enrichment (bound/unbound, relative to Widom 601)
